This passage reports growth results from PubChem BioAssay (NCI).

Common to all, as to experiment: NCI-60 one-dose screen, 48 h (100 = growth as untreated, 0 = no growth, -100 = all killed)
Common to all, as to details: 10 µM unless noted

For test [1], the system named is RPMI-8226 leukemia.
Test [2] relates to OVCAR-8 ovarian.
For test [3], the system named is OVCAR-5 ovarian.
Test [4] concerns OVCAR-4 ovarian.
In test [5] the test system is SK-OV-3 ovarian.
For test [6], the system named is IGROV1 ovarian.
Test [7] has as its system OVCAR-3 ovarian.
Test [8] deals with HS 578T breast.
The subject of test [9] is NCI/ADR-RES ovarian.
Test [10] relates to T-47D breast.

About 83,000 compounds went through this panel and 20% of them were active in at least one assay; those are over-represented in the sample as a whole.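 Compound tested at a single concentration for 48 hours in 96-well plates; a percent growth value below 10 was scored as active.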 Values without a mark were called inactive. Calls of active or inactive are those of the source.

`O=C(CCl)N1CCCc2ccccc21`: the growth in test [1] is 102%; in test [2], 107%; in [3], 99.2%; in test [4], 102%; in test [5], 119%; in test [6], 106%. The growth is 94.9% in test [7], 105% in test [8], 96.8% in test [9] and 106% in test [10].
Regarding `NCCCn1c2c(c3cc(-c4ccn[nH]4)ccc3c1=O)C(=O)c1ccccc1-2`, the growth in test [1] is 51.3%; in [2], 40.6%; in [3], 98.8%; in test [4], 50.3%; in test [5], 81.5%; in [6], 35.4%. Also, the growth in test [7] is 59%; in test [8], 62.3%; in test [9], 45.8%; in test [10] it was 73.3%.
For `N#Cc1c(NC(=O)c2cccs2)[n+]([O-])c2cc(C(F)(F)F)ccc2[n+]1[O-]`, the growth is 95.5% in test [1]; 95.4% in test [2]; 111% in test [3]; 94.1% in test [4]; 97.2% in [5]; -54.2% (active) in test [6]. The growth in test [7] was 81.9%; in [8] it was 84.5%; in test [9] it was 107%; in [10] it was 90.2%.
Take `C#CCN(CCCOc1ccc(Cl)cc1Cl)CCCSC(=O)CCCCCN1/C(=C\C=C2/CCCC(/C=C/C3=[N+](CCCCCC(=O)[O-])c4ccccc4C3(C)C)=C2Cl)C(C)(C)c2ccccc21`: the growth was -22.6% (active) in test [1]; 8.18% (active) in test [2]; 66.4% in [3]; 57.1% in test [4]; 65% in [5]; -13.2% (active) in test [6]. The growth in [7] was 1.44% (active); in [8], 6.47% (active); in [9] it was 106%; in test [10], -21.4% (active).
Take `O=C(O)c1cn(C2CC2)c2cc(N3CCN(C(=O)CSc4nnc(-c5ccc(Cl)cc5)n4-c4ccccc4)CC3)c(F)cc2c1=O`: the growth was 102% in test [1]; 102% in test [2]; 121% in [3]; 110% in test [4]; 79.8% in test [5]; 107% in test [6]. Also, the growth is 110% in [7], 101% in [8], 104% in test [9] and 77.9% in test [10].
Take `CC(C)Cc1cc(CNC(=O)C2[C@H]3CN(C(=O)c4ccccc4)C[C@@H]23)nn1-c1ccccc1` (stereo not given in full): the growth is 84.7% in test [1]; 77.9% in test [2]; 97.9% in [3]; 104% in test [4]; 76.8% in test [5]; 107% in test [6]. Further, the growth in test [7] is 100%; in test [8], 97.9%; in [9], 93.8%; in test [10] it was 74.2%.
As for `O=c1c2ccccc2oc2ccc(OCCCCCN3CCCCCC3)cc12`, the growth was 57.3% in test [1]; 75.5% in [2]; 92% in test [3]; 73.1% in [4]; 93.5% in [5]; 77.2% in [6]. Besides, the growth in [7] was 87.1%; in test [8] it was 88.8%; in test [9], 77.8%; in [10], 58.8%.
As to `O=C1CC23OC4ON=C(Br)C4C2C(O)c2ccccc2N13` (stereo not given), the growth in [1] is 100%; in test [2], 104%; in test [3], 114%; in [4], 120%; in test [5], 93.5%; in test [6], 88.8%. Also, the growth is 96.3% in [7], 98.4% in test [8], 94.5% in [9] and 100% in [10].
As to `COC(=O)[C@]1(C)CCC[C@]2(C)[C@H]3C[C@H]4C(C(C)C)=C[C@]3(CC[C@H]21)[C@@H]1C(=O)N(CCC#N)C(=O)[C@@H]14`, the growth in [1] is 62%; in [2], 85.5%; in [3], 116%; in test [4], 71.7%; in test [5], 98.8%; in test [6], 86.2%. Further, the growth in test [7] is 88.9%; in [8], 89.4%; in [9], 84.4%; in test [10] it was 69.9%.
Regarding `COc1cc(F)c(-c2nc3c(C)cccc3n2Cc2c(F)cccc2F)c(F)c1`, the growth in [1] is 68.2%; in [2], 90.5%; in test [3], 94.6%; in test [4] it was 77.6%; in test [5] it was 90.5%; in test [6], 69.4%. Besides, the growth in test [7] is 96.2%; in [8], 91.6%; in test [9], 77.9%; in test [10], 71.4%.
With `C=C(C)[C@@H]1CC[C@]2(C(=O)OCCOCCOCC[P+](c3ccccc3)(c3ccccc3)c3ccccc3)CC[C@]3(C)[C@H](CC[C@@H]4[C@@]5(C)CC[C@H](OC(=O)C(Cl)Cl)C(C)(C)[C@@H]5CC[C@]43C)[C@@H]12`, the growth was -39.3% (active) in test [1]; 5.47% (active) in test [2]; 39.3% in test [3]; -0.899% (active) in test [4]; -8.97% (active) in [5]; 6.43% (active) in [6]. The growth was -43.9% (active) in [7], 21.3% in [8], 50.2% in test [9] and -21.2% (active) in test [10].
For the compound `COC(=O)c1ccc2c(c1)n(Cc1ccc3ccccc3c1)c[n+]2Cc1ccc2ccccc2c1`, the growth was -5.06% (active) in test [1]; 52.9% in test [2]; 55.6% in test [3]; 35.5% in [4]; 75.5% in [5]; 4.97% (active) in [6]. Moreover, the growth in test [7] is 15.6%; in test [8] it was 67.6%; in test [9], 101%; in [10] it was 0.0638% (active).
Turning to `O=S(=O)(O)c1ccc(N=NSc2ccc3ccccc3c2)cc1`, the growth in test [1] is 91.7%; in test [2], 108%; in [3] it was 106%; in test [4], 101%; in test [5], 112%; in test [6], 93.2%. Also, the growth in test [7] is 98.6%; in test [8], 98.7%; in test [9] it was 96.4%; in test [10] it was 82.2%.
Regarding `COc1ccc(/C=C/C(=O)/C=C(/C=C/c2ccc(OC)c(OC)c2)OB(F)F)cc1OC`, the growth was -20.9% (active) in test [1]; 5.06% (active) in test [2]; 65.2% in test [3]; 44.8% in test [4]; 81.9% in test [5]; 49.6% in test [6]. The growth was -8.63% (active) in test [7], 50.2% in test [8], 30.1% in test [9] and 35.5% in test [10].
For `CCCCc1n(Cc2ccc3ccccc3n2)cc[n+]1Cc1ccc2ccccc2c1`, the growth in test [1] is -7.1% (active); in test [2], 2.38% (active); in test [3] it was 24%; in test [4], 28.6%; in test [5] it was -14% (active); in [6] it was -14.7% (active). Besides, the growth was 5.59% (active) in [7], 16.6% in test [8], 101% in [9] and -0.345% (active) in test [10].
On to `CC(=O)c1cnc(-c2ccccc2)nc1CBr`, for which the growth was 37.7% in test [1]; 89.3% in test [2]; 96.3% in [3]; 79.7% in test [4]; 105% in test [5]; 89.2% in [6]. For the same compound, the growth in test [7] is 30.1%; in test [8], 89%; in [9] it was 92.2%; in test [10], 38.5%.
`CCN(CC)c1ccc2c(c1)Oc1nc(N)c(C#N)c(N)c1C2Sc1ccc(OC)cc1` (stereo not given): the growth in test [1] is -28.3% (active); in [2] it was 5.24% (active); in test [3], 51.9%; in [4] it was 46.2%; in [5] it was 34%; in test [6] it was -3.83% (active). In addition, the growth in test [7] is -15.1% (active); in [8] it was 19.7%; in test [9], 46.9%; in [10], 51.8%.
On to `O=C(O)c1ccc(-n2cc(/C=N/Nc3ccc(Cl)cc3Cl)c(-c3ccccc3)n2)cc1`, for which the growth in test [1] is 83.2%; in test [2], 98.6%; in test [3], 107%; in test [4] it was 87.3%; in [5] it was 89.4%; in test [6], 89%. For the same compound, the growth in test [7] was 88.7%; in test [8], 107%; in test [9], 92.3%; in test [10] it was 70.7%.
Turning to `COc1ccc(C(=O)c2cc(OC)c(OC)c(OC)c2)cc1OC(=O)C(Cl)(Cl)Cl`, the growth in test [1] is 17.9%; in test [2], 2.55% (active); in test [3], 63.8%; in [4] it was 59.7%; in [5], 8.13% (active); in test [6] it was 15.9%. For the same compound, the growth in test [7] is -13.5% (active); in test [8], 38.9%; in test [9], 9.28% (active); in [10], 63%.
Take `C=C1C(=O)O[C@H]2[C@H]1CC/C(COC(=O)NCC(=O)Nc1ccc(OC)c(C(N)=O)c1O)=C\CC[C@@]1(C)O[C@@H]21`: the growth in [1] is 2.96% (active); in test [2], 75.3%; in [3], 102%; in test [4], 68.3%; in [5], 100%; in test [6] it was 21.6%. Also, the growth in [7] was 25.7%; in test [8] it was 89.3%; in [9], 104%; in test [10] it was 34.4%.
Consider `C=C1C(=O)O[C@H]2[C@H]1CC/C(C=Nc1c(N)cc(F)cc1Br)=C\CC[C@@]1(C)O[C@@H]21`, for which the growth is 12.8% in test [1]; 78.4% in test [2]; 103% in [3]; 105% in [4]; 87.3% in test [5]; 60.4% in [6]. For the same compound, the growth is 50.9% in test [7], 90.2% in test [8], 109% in [9] and 50% in [10].
As to `COc1ccc2nc3nc4ccc[nH]c4cc3c2c1`, the growth in [1] was 82.9%; in test [2], 96.6%; in test [3], 115%; in test [4], 92.2%; in [5] it was 89%; in test [6], 69.6%. The growth in [7] was 91.8%; in test [8] it was 92.5%; in test [9], 96.1%; in [10], 38.3%.
As to `N#Cc1c(-c2ccc(F)cc2)c(C#N)c2c(C#N)c(N)nn2c1N`, the growth in test [1] is 104%; in test [2], 103%; in [3] it was 96.1%; in [4] it was 100%; in test [5] it was 82.2%; in test [6], 80.9%. The growth in test [7] was 98.7%; in test [8], 98%; in test [9] it was 99.9%; in test [10] it was 66.4%.
Regarding `C=C1C(=O)O[C@H]2[C@H]1CC/C(COC(=O)c1cccnc1)=C\CC[C@@]1(C)O[C@@H]21`, the growth in test [1] was 28.5%; in test [2] it was 86.4%; in test [3], 73.8%; in test [4], 70%; in [5] it was 86.1%; in [6], 64.8%. Besides, the growth in test [7] is 26.4%; in [8], 89.9%; in test [9] it was 93.5%; in test [10], 55.7%.
Turning to `CC(C)NS(=O)(=O)c1cccc(-c2ccc3c(=O)n(CCCN)c4c(c3c2)C(=O)c2ccccc2-4)c1`, the growth in test [1] was 102%; in test [2] it was 97.6%; in test [3], 109%; in test [4], 85.2%; in test [5], 107%; in test [6], 102%. Also, the growth in [7] was 99%; in test [8], 105%; in test [9], 98.6%; in [10], 103%.
For the compound `C=C(C)[C@@H]1CC[C@]2(C(=O)N=C=S)CC[C@]3(C)[C@H](CC[C@@H]4[C@@]5(C)CCC(=O)C(C)(C)[C@@H]5CC[C@]43C)[C@@H]12`, the growth in test [1] is 16.1%; in test [2], 24.3%; in test [3], 49.1%; in test [4] it was 31.4%; in [5] it was 14.7%; in test [6], 66.2%. For the same compound, the growth was 25.7% in test [7], 33% in test [8], 28.2% in test [9] and 18.1% in test [10].
